Data from PubChem BioAssay AID652058 (Broad Institute, 2013).
Screen size: about 1,200 compounds; about 870 (72%) were called active. Inconclusive results (about 3%) are left out.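 How the source made its calls: active means every test run fits a falling curve whose half-maximal concentration is at most twice the top valid dose; inconclusive means runs disagree, or flat 30 to 70% inhibition, or poor fit; inactive means every run inactive: flat, rising or weaker potency.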 The set was probably picked from earlier hits. Only a sample is shown. A call without a number means that no potency is given here. Potency and affinity values are given separately.

experiment: ZM109 Env clade C HIV-1 fusion inhibitors, dose response, HeLa effector, CEM target cells, luciferase, cherry-pick (AID 652058); conditions: HeLa Env/CEM cell fusion, 16-24 h; series mostly up to 35 µM

Row | Compound | activity change, negative = inhibition
1 | O=C(Nc1cccc(F)c1)N[C@@H]1CC[C@H](CCNS(=O)(=O)c2cccc(Cl)c2)O[C@@H]1CO | inactive
2 | CN(C)Cc1cn(CC[C@@H]2CC[C@H](N)[C@H](CO)O2)nn1 | inactive
3 | O=C(Nc1cccc(F)c1)N[C@H]1CC[C@@H](CCNS(=O)(=O)c2cccc(Cl)c2)O[C@H]1CO | inactive
4 | COc1ccc(-c2c(C)nn3c(C(F)(F)F)cc(C)nc23)cc1 | inactive
5 | CCCNC(=O)C[C@@H]1C[C@H]2c3cc(NC(=O)c4cccnc4)ccc3O[C@H]2[C@H](CO)O1 | inactive
6 | Cc1cccc(C)c1N(CC(O)Cn1c2ccccc2c2ccccc21)S(C)(=O)=O (configuration not stated) | inactive
7 | CCNC(=O)C[C@@H]1CC[C@@H]2[C@H](COC[C@@H](O)CN2C(=O)c2ccccn2)O1 | inactive
8 | CS(=O)(=O)N1CCc2cc(-c3csc(NC(=O)Cc4cccs4)n3)ccc21 | inactive
9 | O=C(Nc1nc(-c2ccc3c(c2)OCO3)cs1)c1ccncc1 | inactive
10 | CCOC(=O)[C@@H]1[C@H]2COc3cc(OC)ccc3[C@H]2N2C(=O)N(c3cccc(F)c3)C(=O)[C@@]12C | inactive
11 | O=C(C[C@@H]1C[C@@H]2c3cc(NS(=O)(=O)c4ccc(F)cc4)ccc3O[C@@H]2[C@H](CO)O1)NCc1ccccc1F | inactive
12 | COc1ccccc1CNC(=O)C[C@H]1C[C@@H]2c3cc(NC(=O)c4cccnc4)ccc3O[C@@H]2[C@@H](CO)O1 | inactive
13 | O=C(C[C@@H]1C[C@@H]2c3cc(NC(=O)c4ccc5c(c4)OCO5)ccc3O[C@@H]2[C@@H](CO)O1)NCc1ccc(Oc2ccccc2)cc1 | inactive
14 | O=C(C[C@@H]1C[C@@H]2c3cc(NC(=O)Nc4ccccc4)ccc3O[C@@H]2[C@@H](CO)O1)NCc1ccccc1 | inactive
15 | COC(=O)Cn1cnc2c(Cl)nc(F)nc21 | inactive
16 | O=C(C[C@H]1C[C@@H]2c3cc(NC(=O)C4CCOCC4)ccc3O[C@@H]2[C@H](CO)O1)NCc1ccccc1 | inactive
17 | CN(C)C(=O)C[C@@H]1C[C@H]2c3cc(NS(=O)(=O)c4ccc(F)cc4)ccc3O[C@H]2[C@H](CO)O1 | inactive
18 | CN(C)C(=O)C[C@@H]1C[C@@H]2c3cc(NS(=O)(=O)c4ccc(F)cc4)ccc3O[C@@H]2[C@@H](CO)O1 | inactive
19 | CCCNC(=O)C[C@@H]1C[C@@H]2c3cc(NC(=O)Cc4ccncc4)ccc3O[C@@H]2[C@H](CO)O1 | inactive
20 | O=C(C[C@@H]1C[C@H]2c3cc(NC(=O)C4CCC4)ccc3O[C@H]2[C@H](CO)O1)NCC(F)(F)F | inactive
21 | CCCNC(=O)C[C@@H]1C[C@@H]2c3cc(NC(=O)CN(C)C)ccc3O[C@@H]2[C@H](CO)O1 | inactive
22 | O=C(C[C@H]1C[C@H]2c3cc(NC(=O)C4CCC4)ccc3O[C@H]2[C@@H](CO)O1)NCc1ccc2c(c1)OCO2 | inactive
23 | CC(=O)OC1c2ccccc2C(=O)N1c1ccccc1C (configuration not stated) | inactive
24 | O=C(COC(=O)c1cccc(S(=O)(=O)N2CCOCC2)c1)NCc1ccccc1 | inactive
25 | Cc1ccc(S(=O)(=O)N(C)c2ccc(C(=O)N3CCN(Cc4ccc5c(c4)OCO5)CC3)cc2)cc1 | inactive
26 | c1ccc(CSc2nnc([C@@H]3CCCN3)o2)cc1 | inactive

Row | Compound | activity change, negative = inhibition
27 | Cc1nnc(SC(=O)N2c3ccccc3Sc3ccccc32)s1 | inactive
28 | Cc1ccccc1-n1c(=O)c2ccccc2n2cnnc12 | inactive
29 | O=c1c2ccccc2nnn1CSc1nnc(COc2ccc(Cl)cc2)n1Cc1ccco1 | inactive
30 | O=C(CNC(=O)c1cccc(-n2cccc2)c1)Nc1ccccc1Br | inactive
31 | Cc1ccc(S(=O)(=O)N[C@@H]2CC[C@H](CCNC(=O)c3ccccc3F)O[C@H]2CO)cc1 | inactive
32 | COc1cccc(S(=O)(=O)N[C@H]2CC[C@@H](CCN)O[C@@H]2CO)c1 | inactive
33 | COc1ccccc1S(=O)(=O)N[C@H]1CC[C@H](CC(=O)N2CCN(C)CC2)O[C@H]1CO | inactive
34 | O=C(NCC[C@@H]1CC[C@@H](NS(=O)(=O)c2ccccc2F)[C@@H](CO)O1)c1ccc(F)cc1 | inactive
35 | COc1cc(-c2cc(OC)c(O)c(OC)c2)cc(OC)c1O | inactive
36 | Cc1ccc(C2Oc3ccccc3C3=C2C(c2cccs2)n2ncnc2N3)cc1 (configuration not stated) | inactive
37 | O=C(NCCCN1CCc2ccccc2C1)Nc1ccc(Cl)cc1 | inactive
38 | O=C(CN1CCCN(Cc2ccc(F)cc2Cl)C1=O)NC1CCCCCCC1 | inactive
39 | CCN(CC)S(=O)(=O)c1cccc(S(=O)(=O)c2cccc(S(=O)(=O)N(CC)CC)c2)c1 | inactive
40 | CS(=O)(=O)N(Cc1ccc(Cl)cc1)c1ccc(C(=O)NCCC2=CCCCC2)cc1 | inactive
41 | CCCNC(=O)C[C@H]1C[C@H]2c3cc(NC(=O)Cc4ccncc4)ccc3O[C@H]2[C@H](CO)O1 | inactive
42 | COc1ccc2c3c([nH]c2c1)[C@H](CO)N(C(=O)Nc1cccc(F)c1)CC31CCN(S(=O)(=O)c2ccccc2)CC1 | inactive
43 | CCCCOc1ccc(S(=O)(=O)Nc2cccnc2)cc1 | inactive
44 | COc1ccc(S(=O)(=O)N[C@@H]2CC[C@@H](CC(=O)NCCc3ccncc3)O[C@@H]2CO)cc1 | inactive
45 | CC(=O)c1ccc(S(=O)(=O)N2CCN(c3nc4c(C)c(C)ccc4cc3C#N)CC2)cc1 | inactive
46 | O=C(Nc1nc2ccccc2[nH]1)c1ccccc1F | inactive
47 | Cc1ccc(NC(=O)c2ccc(OCC3CCCO3)cc2)cc1Cl (configuration not stated) | inactive
48 | Cn1c(CN2CCCCC2)nc2cc(NC(=O)c3ccc(Cl)cc3)ccc21 | inactive
49 | O=C(COc1ccc(-n2cnnn2)cc1)Nc1ccc(F)c(F)c1 | inactive
50 | O=C(Nc1ccc(Cl)cc1)Nc1cccc(C(=O)O)c1 | inactive
51 | COC(=O)[C@H](Cc1ccccc1)NC(=O)Cn1cnc(C(=O)Nc2ccc(C)c(C)c2)n1 | inactive
52 | Cc1ccc(NC(=O)c2ccc(CN3CCc4ccccc4C3)cc2)cc1 | inactive
